Assay [1] addresses Lysosomal acid glucosylceramidase (Homo sapiens) (UniProt P04062). The assay is described as follows: Glucocerebrosidase-p2 (AID 348; in the data active = potency below about 10 µM; note: potency is the fitted concentration of half-maximal effect). Particulars: purified GBA, blue fluorogenic substrate, 40 min. The gist of the method:
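Compounds titrated from 0.6 nM upwards against 0.2 nM enzyme in pH 5.9 citric acid/KH2PO4, taurocholate, tween-20; blue fluorogenic substrate 80 uM, 40 min room temperature, stopped and read Ex 365/Em 440 for AC50.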

Assay [2] deals with Cytochrome P450 1A2 (Homo sapiens) (UniProt P05177). The assay is described as follows: p450-cyp1a2 (AID 410; calls by dose curve; note: potency is the fitted concentration of half-maximal effect). Particulars: recombinant CYP1A2, luciferin-ME demethylation, luminescence; series mostly up to 11.4 µM. In short, it runs like this: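 20nM CYP1A2 with 100uM Luciferin-ME (at Km) in 100mM KPO4; compound preincubated 10 min, NADPH regeneration added, 60 min at room temperature. Luciferin quantified by luminescence after detection reagent; normalized to 57 uM furafylline.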
Cytochrome P450 1A2 (Homo sapiens), sequence (P05177 whole entry, looked up): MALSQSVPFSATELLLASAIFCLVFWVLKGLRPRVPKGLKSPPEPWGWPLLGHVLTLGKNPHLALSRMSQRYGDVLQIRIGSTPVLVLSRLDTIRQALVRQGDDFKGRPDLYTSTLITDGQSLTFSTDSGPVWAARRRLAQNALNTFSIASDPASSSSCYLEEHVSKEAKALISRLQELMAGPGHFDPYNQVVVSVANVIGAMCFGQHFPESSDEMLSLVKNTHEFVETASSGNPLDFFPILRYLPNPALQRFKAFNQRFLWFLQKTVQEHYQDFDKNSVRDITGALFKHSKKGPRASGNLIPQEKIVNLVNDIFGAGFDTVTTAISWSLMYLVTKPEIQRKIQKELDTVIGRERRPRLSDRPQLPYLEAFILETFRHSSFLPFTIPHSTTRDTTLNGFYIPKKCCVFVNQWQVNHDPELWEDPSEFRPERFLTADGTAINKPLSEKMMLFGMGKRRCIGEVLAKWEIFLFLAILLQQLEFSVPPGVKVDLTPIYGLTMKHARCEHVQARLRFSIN

The nature of assay [3]: Stat Signaling Pathway (AID 446).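 Note: ME-180 cervical cancer cells given 40 pM IL-6 alongside compound; SIE-controlled beta-lactamase reporter measured as 460/530 nm FRET emission ratio; % is set by controls: 0 for no effect and ±100 for the full control effect.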 Particulars: ME-180 SIE beta-lactamase reporter, IL-6 stimulated, 5 h; at 7.69 µM (top of the series) unless noted. The gist of the method:
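Reporter line: ME-180 cervical carcinoma, SIE-beta-lactamase. Treatment: compound with 40 pM IL-6, 5 hrs, 37 C, in low-serum OPTI-MEM with 10 mM HEPES pH 7.3. Detection: 460/530 nm fluorescence.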

Assay [4] deals with Glucocorticoid receptor (Homo sapiens) (UniProt P04150). The assay is described as follows: GR-GFP Redistribution (AID 450;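 active = compounds whose dose series gives a full or clear partial fitted curve of increased nuclear translocation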; note: potency is the fitted concentration of half-maximal effect). Particulars: U2OS GR-GFP nuclear translocation, laser cytometry, 2 h.
Glucocorticoid receptor (Homo sapiens), sequence (P04150 whole entry, looked up): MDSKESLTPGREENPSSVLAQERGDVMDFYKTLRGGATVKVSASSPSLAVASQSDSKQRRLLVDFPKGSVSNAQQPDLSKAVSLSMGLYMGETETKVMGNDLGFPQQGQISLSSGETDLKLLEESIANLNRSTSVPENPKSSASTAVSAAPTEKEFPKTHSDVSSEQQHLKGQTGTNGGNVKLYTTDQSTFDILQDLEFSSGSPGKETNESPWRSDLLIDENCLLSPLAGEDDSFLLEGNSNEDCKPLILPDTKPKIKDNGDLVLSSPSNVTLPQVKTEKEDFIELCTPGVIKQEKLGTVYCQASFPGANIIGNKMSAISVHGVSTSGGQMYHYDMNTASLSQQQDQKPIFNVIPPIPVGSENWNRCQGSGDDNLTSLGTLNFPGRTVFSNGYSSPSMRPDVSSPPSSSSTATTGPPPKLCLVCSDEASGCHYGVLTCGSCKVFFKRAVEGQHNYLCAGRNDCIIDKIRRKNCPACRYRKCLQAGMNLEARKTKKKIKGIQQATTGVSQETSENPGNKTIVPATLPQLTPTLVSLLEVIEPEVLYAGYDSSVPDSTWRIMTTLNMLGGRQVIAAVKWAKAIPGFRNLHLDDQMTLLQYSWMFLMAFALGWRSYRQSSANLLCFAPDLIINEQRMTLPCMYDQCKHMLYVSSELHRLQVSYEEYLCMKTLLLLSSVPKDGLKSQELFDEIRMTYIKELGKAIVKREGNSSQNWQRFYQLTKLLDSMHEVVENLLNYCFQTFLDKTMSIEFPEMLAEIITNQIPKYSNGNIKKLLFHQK
For assay [5] the target is unchanged. The assay is described as follows: GR-EFC Redistribution (AID 451; calls by dose curve; note: potency is the fitted concentration of half-maximal effect). Particulars: CHO-K1 GR-EFC translocation, beta-gal luminescence, 2 h. The gist of the method:
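CHO-K1 cells stably expressing nuclear-localized β-gal enzyme acceptor and GR fused C-terminally to the enzyme donor fragment; ligand-driven nuclear translocation restores β-gal by complementation. Compounds titrated up to 46 uM final, 2 h at 37 °C; luminescence read.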

Assay [6] has as its target Mitogen-activated protein kinase 10 (Mus musculus) (UniProt Q61831). The assay is described as follows: JNK3 AlphaScreen Assay (AID 530).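 Note: kinase came from lysate of stimulated human HepG2 cells; signal reports phosphorylation of biotinylated GST-cJun 1-79 at Ser73 with 10 µM ATP; % is set by controls: 0 for no effect and ±100 for the full control effect.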 Particulars: JNK3 lysate, c-Jun phosphorylation; series mostly up to 11.4 µM. In short, it runs like this:
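Inhibitors reduce antibody binding to phosphorylated biotin-cJun, lowering AlphaScreen luminescence. Lysates from HepG2 cells pre-activated by IL-1beta plus TNF-alpha supplied JNK3; compounds were titrated.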
(Alpha assays give light when donor and acceptor beads are brought close together.)

For assay [7], the target named is 3',5'-cyclic-AMP phosphodiesterase 4B (Homo sapiens) (UniProt Q07343). The assay is described as follows: qHTS Assay for Inhibitors of PDE-IV (AID 607; active = well fitted activation curve with a large enough effect in the main read-out, with a control signal flat, not every such curve was filed as active; note: % of control where 0% means no effect). Particulars: HEK293 ACTOne CNG channel cells, membrane potential fluorescence; series mostly up to 22.9 µM. The gist of the method: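 Cell-based read-out of cAMP via a modified cyclic nucleotide-gated channel and membrane potential dye (535/590 nm) in HEK293 cells expressing PDE4 endogenously. Compounds tested up to 22.9 uM final; 100 uM RO 20-1724 reference.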
3',5'-cyclic-AMP phosphodiesterase 4B (Homo sapiens), sequence (Q07343 whole entry, looked up): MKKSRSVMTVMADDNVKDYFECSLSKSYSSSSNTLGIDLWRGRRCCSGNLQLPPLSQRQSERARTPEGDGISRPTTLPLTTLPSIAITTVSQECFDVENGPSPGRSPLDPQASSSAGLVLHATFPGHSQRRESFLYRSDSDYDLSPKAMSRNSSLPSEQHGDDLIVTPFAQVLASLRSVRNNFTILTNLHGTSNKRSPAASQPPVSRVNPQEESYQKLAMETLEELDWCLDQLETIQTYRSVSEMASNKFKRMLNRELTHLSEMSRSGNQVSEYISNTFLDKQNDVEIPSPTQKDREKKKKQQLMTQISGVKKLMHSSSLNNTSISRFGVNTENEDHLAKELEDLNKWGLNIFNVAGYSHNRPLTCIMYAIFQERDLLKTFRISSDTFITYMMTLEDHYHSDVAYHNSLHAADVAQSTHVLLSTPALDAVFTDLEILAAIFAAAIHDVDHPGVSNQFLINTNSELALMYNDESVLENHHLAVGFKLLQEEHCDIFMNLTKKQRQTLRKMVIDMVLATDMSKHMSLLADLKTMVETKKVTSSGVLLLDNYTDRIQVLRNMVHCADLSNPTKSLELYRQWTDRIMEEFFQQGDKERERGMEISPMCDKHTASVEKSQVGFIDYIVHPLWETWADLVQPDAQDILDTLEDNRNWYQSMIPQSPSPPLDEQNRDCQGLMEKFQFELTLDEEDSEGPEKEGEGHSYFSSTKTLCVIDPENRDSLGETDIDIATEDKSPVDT
For orientation: Quantitative high-throughput screening tests each substance at several concentrations.

A short description of assay [8]: qHTS Assay for Identification of Small Molecule Agonists for Hypoxia Response Element Signaling Pathway (AID 914; active = well fitted activation curve with a large enough effect in the signal ratio, with a control signal flat, not every such curve was filed as active; the % refers to the signal ratio; note: % of control where 0% means no effect). Particulars: ME-180 (cervical carcinoma) HRE-bla reporter, beta-lactamase ratio, CoCl2, 17 h; activation: active compounds read high. The gist of the method: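 A beta-lactamase reporter under hypoxia response element control in ME-180 cells served as the system. Compound titrations plus EC50 CoCl2 ran 17 h at 37 degrees Celsius; AC50 values were fitted from %Activity.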

Assay [9] in a line: NFAT Signaling Pathway (AID 444).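 Note: carbachol stimulus at about its EC50 of 1 µM final; % is set by controls: 0 for no effect and ±100 for the full control effect.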 Particulars: Jurkat NFAT-bla M1, carbachol, beta-lactamase ratio, 5 h; at 7.69 µM (top of the series) unless noted. In short, it runs like this:
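Jurkat cells carrying an NFAT-driven β-lactamase reporter and co-transfected muscarinic M1 receptor were treated with compound plus carbachol (1 uM final, an EC50 level) for 5 h at 37 °C. CCF4 loading followed for 1 h at RT; 460/530 nm ratio gave %activity.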

Assay [10] concerns the target Cytochrome P450 3A4 (Homo sapiens) (UniProt P08684). The assay is described as follows: qHTS Assay for Inhibitors and Substrates of Cytochrome P450 3A4 (AID 884; active = well fitted curve in the direction sought with a large enough effect; an effect the other way counts as inactive or inconclusive; note: potency is the fitted concentration of half-maximal effect; nearly all actives have a fitted effect of over 50% in size). Particulars: recombinant CYP3A4, Luciferin-PPXE luminescence; series mostly up to 57.1 µM. In short, it runs like this:
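20 nM human CYP3A4 with 25 uM Luciferin-PPXE (at KM) in 200 mM KPO4, preincubated 10 min with compound; NADPH regeneration started a 60 min RT reaction. Luciferin detected by luminescence, normalized to 57 uM ketoconazole as full inhibition.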

Assay [11] shares this target. The assay is described as follows: qHTS Assay for Activators of Cytochrome P450 3A4 (AID 885; active = well fitted curve in the direction sought with a large enough effect; an effect the other way counts as inactive or inconclusive; note: nearly all actives have a fitted effect of over 65% in size). Particulars: recombinant CYP3A4, Luciferin-PPXE luminescence, 60 min; series mostly up to 11.4 µM. The gist of the method:
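Signal was normalized against complete inhibition by 57 uM ketoconazole. The reaction used 20nM CYP3A4 with 25uM Luciferin-PPXE, 10-min compound preincubation and a 60-min NADPH-supported step at RT.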

For assay [12], the target named is Cytochrome P450 2D6 (Homo sapiens) (UniProt P10635). The assay is described as follows: qHTS Assay for Inhibitors and Substrates of Cytochrome P450 2D6 (AID 891; active = well fitted curve in the direction sought with a large enough effect; an effect the other way counts as inactive or inconclusive; note: nearly all actives have a fitted effect of over 60% in size; note: potency is the fitted concentration of half-maximal effect;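 for activity change, negative = inhibition: luciferin methyl ether substrate demethylated by CYP2D6 with NADPH regeneration; % is set by controls: 0 for no effect and ±100 for the full control effect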). Particulars: recombinant CYP2D6, luciferin-ME EGE luminescence; series mostly up to 11.4 µM. In short, it runs like this:
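Human CYP2D6 (5 nM) with 30 uM Luciferin-ME EGE (at Km) in 100 mM KPO4, compound preincubated 10 min, then NADPH regeneration system for 60 min at room temperature. Luciferin read by luminescence; normalized to 1.43 uM quinidine.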

The target in assay [13] is Cytochrome P450 2C19 (Homo sapiens) (UniProt P33261). The assay is described as follows: qHTS Assay for Inhibitors and Substrates of Cytochrome P450 2C19 (AID 899; active = well fitted curve in the direction sought with a large enough effect; an effect the other way counts as inactive or inconclusive; note: nearly all actives have a fitted effect of over 60% in size; note: potency is the fitted concentration of half-maximal effect). Particulars: recombinant CYP2C19, luciferin-H EGE luminescence; series mostly up to 11.4 µM. The gist of the method:
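In 50mM KPO4, the reaction held 5nM enzyme and KM-level (10uM) Luciferin-H EGE; it ran 60 min at 37C after NADPH regeneration and a 10 min compound preincubation. Luminescence values were scaled to 57uM ketoconazole as complete inhibition.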

The structures appear in SMILES notation. Unmarked numbers belong to inactive results. Inconclusive results are not listed. Calls of active or inactive are those of the source. Unless noted, calls come from the whole dose curve; as a rule, active = well fitted curve in either direction with a large enough effect (not every such curve was filed as active); inconclusive = small, poorly fitted or top-dose-only effect, or another doubt; inactive = flat fitted curve, though single readings scatter.

From PubChem BioAssay (NCATS) come the findings set out here.

Cytochrome P450 3A4 (Homo sapiens), sequence (P08684 whole entry, looked up): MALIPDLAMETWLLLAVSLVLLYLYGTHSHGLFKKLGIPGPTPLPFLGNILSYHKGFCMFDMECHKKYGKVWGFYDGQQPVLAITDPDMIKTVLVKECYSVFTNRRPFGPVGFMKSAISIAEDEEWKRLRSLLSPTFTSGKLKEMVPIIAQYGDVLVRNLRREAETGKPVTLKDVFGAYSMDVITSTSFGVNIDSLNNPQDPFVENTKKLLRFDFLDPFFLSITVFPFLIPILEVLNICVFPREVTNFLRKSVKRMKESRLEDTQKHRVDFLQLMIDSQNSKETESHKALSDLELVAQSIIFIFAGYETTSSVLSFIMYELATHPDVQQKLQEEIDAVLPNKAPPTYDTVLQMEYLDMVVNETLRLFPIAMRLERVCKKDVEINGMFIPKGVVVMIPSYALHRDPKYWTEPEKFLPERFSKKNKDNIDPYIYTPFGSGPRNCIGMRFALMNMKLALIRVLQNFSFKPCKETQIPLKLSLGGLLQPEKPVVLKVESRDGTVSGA
Lysosomal acid glucosylceramidase (Homo sapiens), sequence (P04062 whole entry, looked up): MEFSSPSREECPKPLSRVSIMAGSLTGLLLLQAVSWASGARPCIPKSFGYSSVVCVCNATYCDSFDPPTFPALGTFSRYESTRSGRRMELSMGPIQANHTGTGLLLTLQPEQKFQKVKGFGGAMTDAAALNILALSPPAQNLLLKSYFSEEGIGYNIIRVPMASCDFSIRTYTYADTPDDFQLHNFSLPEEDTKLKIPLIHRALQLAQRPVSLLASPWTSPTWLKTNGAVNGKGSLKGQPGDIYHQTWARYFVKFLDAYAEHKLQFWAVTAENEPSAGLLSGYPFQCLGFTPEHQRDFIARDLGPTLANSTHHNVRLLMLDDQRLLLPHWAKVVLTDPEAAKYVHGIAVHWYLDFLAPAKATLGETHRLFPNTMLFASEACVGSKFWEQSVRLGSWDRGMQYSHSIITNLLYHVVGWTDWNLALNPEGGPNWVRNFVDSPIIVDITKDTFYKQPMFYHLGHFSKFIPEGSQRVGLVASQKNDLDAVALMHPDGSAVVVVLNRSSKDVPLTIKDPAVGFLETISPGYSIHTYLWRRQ
Cytochrome P450 2C19 (Homo sapiens), sequence (P33261 whole entry, looked up): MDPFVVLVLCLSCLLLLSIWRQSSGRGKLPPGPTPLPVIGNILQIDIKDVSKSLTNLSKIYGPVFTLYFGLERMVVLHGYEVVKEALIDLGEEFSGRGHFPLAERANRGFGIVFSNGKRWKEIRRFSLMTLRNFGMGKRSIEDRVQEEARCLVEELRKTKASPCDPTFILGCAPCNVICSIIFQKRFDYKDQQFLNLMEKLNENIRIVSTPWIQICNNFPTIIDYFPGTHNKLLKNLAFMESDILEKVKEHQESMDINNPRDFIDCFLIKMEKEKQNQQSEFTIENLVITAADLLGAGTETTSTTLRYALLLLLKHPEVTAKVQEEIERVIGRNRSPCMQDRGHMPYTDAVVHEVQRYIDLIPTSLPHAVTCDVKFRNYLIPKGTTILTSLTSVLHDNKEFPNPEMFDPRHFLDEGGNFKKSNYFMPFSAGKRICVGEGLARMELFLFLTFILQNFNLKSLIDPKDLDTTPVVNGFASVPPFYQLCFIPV
Cytochrome P450 2D6 (Homo sapiens), sequence (P10635 whole entry, looked up): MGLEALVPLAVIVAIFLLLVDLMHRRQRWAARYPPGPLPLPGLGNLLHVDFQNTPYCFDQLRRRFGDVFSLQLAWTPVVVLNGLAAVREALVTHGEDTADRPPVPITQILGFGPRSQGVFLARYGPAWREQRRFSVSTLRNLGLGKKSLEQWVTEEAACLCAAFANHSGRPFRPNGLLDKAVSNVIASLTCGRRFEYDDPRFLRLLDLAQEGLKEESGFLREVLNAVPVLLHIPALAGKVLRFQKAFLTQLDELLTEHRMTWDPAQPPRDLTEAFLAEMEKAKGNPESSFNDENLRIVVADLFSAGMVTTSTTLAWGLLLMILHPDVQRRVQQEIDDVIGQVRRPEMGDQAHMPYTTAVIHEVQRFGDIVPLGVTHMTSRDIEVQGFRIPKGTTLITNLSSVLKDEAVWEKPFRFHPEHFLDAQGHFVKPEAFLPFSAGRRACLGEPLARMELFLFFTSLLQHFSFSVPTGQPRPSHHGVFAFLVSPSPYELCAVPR

In the case of `COc1ccc2nc3cc(Cl)ccc3c(Nc3ccc(O)c(CN4CCN(C)CC4)c3)c2c1`, the Potency in assay [1] is over 11.4 µM; in [2], 3.98 µM (active); in assay [4], over 46 µM; in [5] it was over 9.22 µM. In assay [3], the activity, negative = inhibition is 23%. The Potency entry in [6] and in [7] was “inactive” each time. Moreover, the activation in assay [8] was 26.1%.

For `COCCn1c(=O)c(CCc2ccccc2)nc2cnc(Oc3cccc(Cl)c3)nc21`, the Potency in assay [1] is over 11.4 µM; in [2] it was 3.98 µM (active); in assay [4] it was over 9.22 µM; in assay [5] it was over 46 µM; in assay [10], 0.794 µM (active). In assay [9], the activity change, negative = inhibition is -14.7%. Besides, the activity, negative = inhibition in assay [3] is -17.3%. Besides, in assay [11], the Potency entry was “inactive”.

On to `N=C(N)SCCSC(=N)N`, for which the Potency in assay [1] was over 11.4 µM; in assay [2], 2 µM (active); in assay [4], over 46 µM; in [5], over 9.22 µM. Besides, the activity change, negative = inhibition in assay [9] is -2.2%. Also, in assay [3], the activity, negative = inhibition is 12.3%. The Potency result in assay [6] and in assay [7] was “inactive” in each case. The activation in [8] was -2.21%.

For the compound `COc1ccc(-c2csc3c2[N+]2=CCC=C2C3=O)cc1`, the Potency was over 11.4 µM in [1]; 0.501 µM (active) in assay [2]; over 46 µM in [4]; over 9.22 µM in assay [5]; 3.16 µM (active) in [12]; 3.98 µM (active) in assay [13]. Besides, the activity, negative = inhibition in assay [3] was -14.9%. The Potency entry in assay [6], in [7] and in assay [11] was “inactive” each time.

Turning to `Cc1cccc(CNc2ncnc3ccc(-c4ccc(C(=O)N(C)C)cc4)cc23)c1`, the Potency in assay [1] is over 11.4 µM; in assay [2] it was 15.8 µM (active); in assay [4], over 46 µM; in assay [5] it was over 46 µM; in [10], 2 µM (active). For the same compound, in assay [9], the activity change, negative = inhibition is -8.36%. For the same compound, the Potency result in [6], in assay [7] and in [11] was “inactive” throughout.

For the compound `Cc1c(S(=O)(=O)O)ccc(N=Nc2c(O)c(C(=O)O)cc3ccccc23)c1Cl`, the Potency was over 11.4 µM in assay [1], 5.01 µM (active) in assay [2], over 46 µM in [4] and over 9.22 µM in assay [5]. The activity change, negative = inhibition in [9] was -10.7%. The activity, negative = inhibition in assay [3] is -10.2%. In addition, the Potency result in assay [6] and in [7] was “inactive” each time. The activation in assay [8] is -17.8%.

In the case of `Nc1nc(Cl)cc(NCCO)n1`, the Potency in assay [1] is over 11.4 µM; in assay [4], over 46 µM; in [5], over 9.22 µM. Further, the Potency result in [2], in assay [6], in assay [7], in assay [12] and in [13] was “inactive” in each case. Besides, the activity change, negative = inhibition in assay [9] was 10.4%. The activity, negative = inhibition in assay [3] was 4.67%.
